These results are taken from PubChem BioAssay (EPA / NIEHS).

For orientation: AC50 means the concentration at which the activity in the assay is half-maximal.

Inconclusive results are not listed. Calls of active or inactive are those of the source. The calls were made as follows, unless noted: active = hit-call score of the fitted dose curve at least 0.9, where 1 is the maximum; inconclusive = response in the unintended direction; inactive = score below 0.9.

Read-out in experiment [1]: Thyroid Hormone Responsive (THRSP), THRSP (gene 7069)
Description: LTEA_HepaRG_THRSP: Life Technologies and Expression Analysis (LTEA) Assay for Thyroid Hormone Responsive (THRSP) using HepaRG (AID 2283536; active = hit-call score of the fitted dose curve at least 0.9, where 1 is the maximum; inactive = score below 0.9). The following applies: mRNA level, 48 h; actives raise or lower the signal. The gist of the method: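 Differentiated HepaRG cells treated 48 h in serum-free induction medium with 8 half-log concentrations up to 100 uM (0.5% DMSO), duplicates. THRSP mRNA by TaqMan qRT-PCR normalised to ACTB, GAPDH, POLR2A; bidirectional fit versus DMSO.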

Read-out in experiment [2]: Cellular tumor antigen p53 (Homo sapiens) (UniProt P04637)
Description: LTEA_HepaRG_TP53: Life Technologies and Expression Analysis (LTEA) Assay for Tumor Protein P53 (TP53) using HepaRG (AID 2283537; active = hit-call score of the fitted dose curve at least 0.9, where 1 is the maximum; inactive = score below 0.9). The following applies: mRNA level, 48 h; actives raise or lower the signal. The gist of the method: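 HepaRG, 48 h exposure, top 100 uM, half-log 8-point, 0.5% DMSO vehicle, duplicates. Read: TP53 mRNA by TaqMan qRT-PCR, normalised to ACTB/GAPDH/POLR2A; bidirectional fit vs DMSO.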

Read-out in experiment [3]: UDP glucuronosyltransferase (UGT1A1), UGT1A1 (gene 54658)
Description: LTEA_HepaRG_UGT1A1: Life Technologies and Expression Analysis (LTEA) Assay for UDP glucuronosyltransferase (UGT1A1) using HepaRG (AID 2283538; active = hit-call score of the fitted dose curve at least 0.9, where 1 is the maximum; inactive = score below 0.9). The following applies: mRNA level, 48 h; actives raise or lower the signal. In short, it runs like this:
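Human liver HepaRG cultures receive test chemical for 48 h, up to 100 uM in 0.5% DMSO, with phenobarbital induction controls. UGT1A1 mRNA is measured by qRT-PCR and normalized to ACTB, GAPDH and POLR2A.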

Read-out in experiment [4]: UDP glucuronosyltransferase (UGT1A6), UGT1A6 (gene 54578)
Briefly: LTEA_HepaRG_UGT1A6: Life Technologies and Expression Analysis (LTEA) Assay for UDP glucuronosyltransferase (UGT1A6) using HepaRG (AID 2283539; active = hit-call score of the fitted dose curve at least 0.9, where 1 is the maximum; inactive = score below 0.9). The following applies: mRNA level, 48 h; actives raise or lower the signal. The gist of the method: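 Expression was quantified by TaqMan qRT-PCR on Fluidigm arrays with ACTB/GAPDH/POLR2A normalization and bidirectional fitting against 0.5% DMSO. HepaRG cells (~100,000/well) were treated in duplicate for 48 h at eight half-log concentrations up to 100 uM in serum-free induction medium.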

Read-out in experiment [5]: X-box binding protein 1 (XBP1), XBP1 (gene 7494)
Description: LTEA_HepaRG_XBP1: Life Technologies and Expression Analysis (LTEA) Assay for X-box binding protein 1 (XBP1) using HepaRG (AID 2283540; active = hit-call score of the fitted dose curve at least 0.9, where 1 is the maximum; inactive = score below 0.9). The following applies: mRNA level, 48 h; actives raise or lower the signal. In short, it runs like this: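 XBP1 transcript by qRT-PCR (housekeeping-normalized: ACTB, GAPDH, POLR2A) after 48 h chemical treatment of HepaRG cells, 8-point half-log series topping at 100 uM, vehicle 0.5% DMSO. Gain and loss of signal fitted relative to DMSO.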

A short description of experiment [6]: LTEA_HepaRG_LDH_cytotoxicity: Cytotoxicity Assessment in the Life Technologies and Expression Analysis (LTEA) Assay (AID 2283563).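 As to AC50: LDH activity released into spent culture medium as a marker of cell death.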 In short, it runs like this:
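LDH release into culture medium read after 48 h chemical treatment of HepaRG cells. Duplicate wells, eight-point half-log series topping at 100 uM, 0.5% DMSO vehicle and baseline.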

Experiment [7] in a line: TOX21_p53_BLA_p2_viability: Viability Assessment in the Tox21 HCT-116 p53 Agonism Beta-lactamase Assay, Phase 2 (AID 2283591).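 Also: compound exposure lasted 16 h at 37 °C; actives lower the ATP signal meaning cytotoxicity.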 The gist of the method:
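HCT116 p53-bla cells, 4000/well, dosed after 5 h plating (217-fold dilution of DMSO stocks) and incubated 16 h at 37C. Viability taken as cellular ATP by CellTiter-Glo luminescence after 30 min RT; signal loss marks cytotoxicity.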

The target in experiment [8] is Cellular tumor antigen p53 (Homo sapiens) (UniProt P04637). Description: TOX21_p53_BLA_p2_ratio: Tox21 HCT-116 p53 Agonism Beta-lactamase Assay, Ratio, Phase 2 (AID 2283592). The gist of the method:
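Gain-of-signal p53 agonism was scored from the beta-lactamase FRET ratio (460/530 nm, 405 nm excitation) in HCT116 cells treated 16 h at 37C, 5% CO2, with DMSO serving as negative control and baseline.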

Experiment [9] can be described thus: TOX21_p53_BLA_p3_viability: Viability Assessment in the Tox21 HCT-116 p53 Agonism Beta-lactamase Assay, Phase 3 (AID 2283593).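 Also: cells exposed to compound for 16 h before reading.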 In short, it runs like this:
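HCT116 cells, 4000/well, dosed 5 h after plating by pin transfer (217-fold dilution from DMSO stock) and incubated 16 h at 37C, 5% CO2. Viability read as ATP luminescence with CellTiter-Glo after 30 min at room temperature.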

In experiment [10] the target is Cellular tumor antigen p53 (Homo sapiens) (UniProt P04637). Briefly: TOX21_p53_BLA_p3_ratio: Tox21 HCT-116 p53 Agonism Beta-lactamase Assay, Ratio, Phase 3 (AID 2283596). The gist of the method: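 HCT116 p53-bla cells (4000/well) given compound in DMSO (217-fold dilution) after 5 h, incubated 16 h at 37C. CCF4-AM substrate 2 h at room temperature; 460/530 nm emission ratio, gain fitted against DMSO.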

Experiment [11] is described as follows: TOX21_p53_BLA_p4_viability: Viability Assessment in the Tox21 HCT-116 p53 Agonism Beta-lactamase Assay, Phase 4 (AID 2283597).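 Also: hits lower the luminescence signal meaning cytotoxicity.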 In short, it runs like this: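 Following a 16 h exposure at 37C, the treated HCT116 wells were first read for the FRET ratio. They were then lysed with CellTiter-Glo, and ATP luminescence was recorded after 30 min at room temperature.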

Experiment [12] concerns the target Cellular tumor antigen p53 (Homo sapiens) (UniProt P04637). Description: TOX21_p53_BLA_p5_ratio: Tox21 HCT-116 p53 Agonism Beta-lactamase Assay, Ratio, Phase 5 (AID 2283599). In short, it runs like this: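 HCT-116 p53-bla cells (4000/well) plated 5 h, dosed with compound (217-fold DMSO dilution) for 16 h at 37 C; CCF4-AM substrate 2 h at room temperature. Activity is the 460/530 nm emission ratio (405 nm excitation), fitted in gain-of-signal direction versus DMSO.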

Experiment [13] is described as follows: TOX21_p53_BLA_p5_viability: Viability Assessment in the Tox21 HCT-116 p53 Agonism Beta-lactamase Assay, Phase 5 (AID 2283600). The gist of the method: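 After the 460/530 nm beta-lactamase measurement, the wells received an ATP-detection luciferase reagent; signal was read 30 min later at RT. Compound treatment lasted 16 h on cells pre-incubated 5 h post-seeding.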

The target in experiment [14] is Cellular tumor antigen p53 (Homo sapiens) (UniProt P04637). Briefly: TOX21_p53_BLA_p4_ratio: Tox21 HCT-116 p53 Agonism Beta-lactamase Assay, Ratio, Phase 4 (AID 2283601). In short, it runs like this: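 HCT-116 p53 beta-lactamase reporter cells (4000/well) preincubated 5 h, then compound (217-fold dilution of DMSO stock) for 16 h at 37C. CCF4-AM substrate added 2 h at room temperature; 460/530 nm emission ratio fitted upward versus DMSO.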

A short description of experiment [15]: Tanguay_ZF_120hpf_MORT_legacy: (Legacy) Oregon State University Tanguay Lab 120 Hour Post-fertilization zebrafish Assay for Mortality (AID 2283633). The gist of the method:
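Static waterborne exposure from 6 to 120 hpf at 28C of single dechorionated wild-type (5D) embryos per well, 0.64% DMSO final. Death recorded present/absent by brightfield at 24 and 120 hpf.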

A short description of experiment [16]: Tanguay_ZF_120hpf_YSE_legacy: (Legacy) Oregon State University Tanguay Lab 120 Hour Post-fertilization zebrafish Assay for Yolk Sac Edema (AID 2283634). In short, it runs like this: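 Presence or absence of yolk sac edema was recorded at 120 hpf in surviving larvae. These were wild-type Tropical 5D embryos, chorion removed at 4 hpf, held in static exposure at 28C from 6 hpf with 0.64% DMSO vehicle.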

Experiment [17] is described as follows: Tanguay_ZF_120hpf_AXIS_legacy: (Legacy) Oregon State University Tanguay Lab 120 Hour Post-fertilization zebrafish Assay for Body Axis Malformation (AID 2283635). The gist of the method: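 Binary scoring of axis defects at 120 hpf under brightfield, fitted positive versus DMSO. Tropical 5D embryos, chorion removed by pronase at 4 hpf, were singly exposed in sealed, dark plates at 28C from 6 hpf; DMSO 0.64% final.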

The nature of experiment [18]: Tanguay_ZF_120hpf_SNOU_legacy: (Legacy) Oregon State University Tanguay Lab 120 Hour Post-fertilization zebrafish Assay for Snout Malformation (AID 2283637). The gist of the method: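 Dechorionated tropical 5D wild-type zebrafish embryos exposed statically from 6 to 120 hpf at 28C, one per well, in 0.64% DMSO. Snout malformation scored as present/absent by brightfield at 120 hpf; dead embryos not scored.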

A short description of experiment [19]: ATG_XTT_Cytotoxicity: Cytotoxicity Assessment in the Attagene TRANS-FACTORIAL HepG2 Assay (AID 2283584). In short, it runs like this:
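Viability endpoint from XTT after 24 h chemical exposure of reporter-transfected human HepG2 liver cells; signal loss fitted relative to DMSO negative control.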

Experiment [20] can be described thus: Tanguay_ZF_120hpf_EYE_legacy: (Legacy) Oregon State University Tanguay Lab 120 Hour Post-fertilization zebrafish Assay for Eye Malformation (AID 2283636).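 Also: binary presence or absence of eye malformation scored by brightfield in 120 hpf larvae.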 In short, it runs like this: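 Dechorionated Tropical 5D zebrafish embryos, one per well from 6 hpf, static exposure to 120 hpf at 28C, 0.64% DMSO. Eye malformation scored present/absent by brightfield; dead embryos not scored.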

Chain of Cellular tumor antigen p53 (Homo sapiens) (P04637 whole entry, looked up): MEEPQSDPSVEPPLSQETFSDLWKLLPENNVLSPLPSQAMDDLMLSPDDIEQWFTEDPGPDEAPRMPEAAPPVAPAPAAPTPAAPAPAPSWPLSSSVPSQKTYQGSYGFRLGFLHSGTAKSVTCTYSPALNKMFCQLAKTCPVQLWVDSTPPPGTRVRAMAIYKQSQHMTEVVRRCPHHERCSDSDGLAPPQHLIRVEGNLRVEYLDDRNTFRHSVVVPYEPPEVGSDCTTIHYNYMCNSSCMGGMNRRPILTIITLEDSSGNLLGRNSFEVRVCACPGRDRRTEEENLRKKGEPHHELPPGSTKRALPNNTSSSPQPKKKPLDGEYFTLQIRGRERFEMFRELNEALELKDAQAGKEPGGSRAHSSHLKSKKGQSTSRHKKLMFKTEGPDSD

As for `CN[C@H]1CC[C@@H](c2ccc(Cl)c(Cl)c2)c2ccc(S(N)(=O)=O)cc21`, the result in [1], in experiment [5], in experiment [15], in experiment [16], in experiment [17] and in [18] was inactive. The AC50 was 87.6 µM (active) in experiment [2]; 37 µM (active) in [3]; 74.2 µM (active) in [4]; 36.9 µM (active) in experiment [6]; 78.4 µM (active) in [7]; 87 µM (active) in experiment [8]. The half-maximal activity concentration (AC50) in experiment [9] was 71.7 µM (active); in experiment [10], 86.1 µM (active); in experiment [11], 61.9 µM (active); in experiment [12], 82.5 µM (active); in experiment [13], 85.5 µM (active); in experiment [14], 86.1 µM (active).

For the compound `CCCCCC(=O)O`, the result in experiment [1], in experiment [2], in experiment [3], in experiment [4], in experiment [5] and in experiment [6] was inactive. Also, the compound was classed as inactive in experiment [19], in experiment [7], in [9], in experiment [10], in [11] and in experiment [12]. The result in experiment [14], in experiment [15], in [16], in experiment [17], in [20] and in experiment [18] was inactive.

On to `CCCCCCCCCCC`, for which the compound was called inactive in [1], in experiment [2], in experiment [3], in experiment [4], in experiment [5] and in experiment [6]. For the same compound, the call in experiment [19], in [7], in [8], in experiment [10], in experiment [14] and in [15] was inactive. The call in experiment [16], in experiment [17], in experiment [20] and in [18] was inactive.

Take `CCCCCCCC=O`: the compound was classed as inactive in [1], in experiment [2], in experiment [3], in experiment [4], in experiment [5] and in experiment [6]. Also, the compound was classed as inactive in [19], in [7], in experiment [8], in experiment [9], in experiment [10] and in [11]. In addition, the call in experiment [13], in experiment [14], in experiment [15], in experiment [16], in experiment [17] and in experiment [20] was inactive. Further, the call in [18] was inactive.
